# Screen size: about 310,000 compounds; about 17,000 (5.5%) were called active. Where a call stands in place of a potency, no number is given. Not shown: some 11% with an inconclusive outcome. The sample as a whole holds a higher share of actives than the screen did. Values without a mark were called inactive. The call rests on the fitted dose curve; in most records, active means well fitted inhibition curve with a large enough effect; inconclusive means small, poorly fitted or top-dose-only effect, or effect the other way; inactive means no such curve, though single readings can be large or run the other way.
# Molecular target: Nuclear receptor ROR-gamma (Mus musculus) (UniProt P51450)
# Test: qHTS for inhibitors of ROR gamma transcriptional activity; further: nearly all actives have a fitted effect of over 60% in size
# Conditions: Drosophila S2 Gal4-RORgamma UAS-luciferase reporter, 20 h; series mostly up to 53.6 µM
# Procedure, shortened: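 Using a luciferase readout, inhibitors were identified by reduced reporter activity in Drosophila cells coexpressing a copper-inducible Gal4–ROR gamma fusion and UAS-driven Photinus luciferase, incubated 20 hr after 700 uM copper sulfate.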
# Potency means the concentration at half of the fitted maximal effect.
# Nuclear receptor ROR-gamma (Mus musculus), sequence (P51450 whole entry, looked up): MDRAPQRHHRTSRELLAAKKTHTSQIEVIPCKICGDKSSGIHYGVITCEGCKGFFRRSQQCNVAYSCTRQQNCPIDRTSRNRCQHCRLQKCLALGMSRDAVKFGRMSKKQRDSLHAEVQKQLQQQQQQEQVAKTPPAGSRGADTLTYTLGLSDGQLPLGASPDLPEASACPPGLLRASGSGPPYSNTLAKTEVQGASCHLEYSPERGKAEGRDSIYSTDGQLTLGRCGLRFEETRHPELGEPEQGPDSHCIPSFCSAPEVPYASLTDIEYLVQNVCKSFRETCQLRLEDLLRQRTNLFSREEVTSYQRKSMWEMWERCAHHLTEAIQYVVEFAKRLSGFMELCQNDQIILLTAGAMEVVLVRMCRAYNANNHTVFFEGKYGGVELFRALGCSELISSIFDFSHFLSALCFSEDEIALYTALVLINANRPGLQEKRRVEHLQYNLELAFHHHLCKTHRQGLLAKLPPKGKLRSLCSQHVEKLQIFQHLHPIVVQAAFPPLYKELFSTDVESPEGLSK
SMILES,Potency,"activity change, negative = inhibition"
Cc1cccc(NC(=O)/C(=C\c2ccco2)NC(=O)c2ccccc2)c1,inactive,–
CCOCc1nnc(NC(=O)CSc2ccc(C)cc2)s1,inactive,–
COc1ccc(NC(=O)CS(=O)(=O)c2ccccc2)cc1,inactive,–
COc1ccc(C(=O)NNC(=O)c2cc(C)[nH]n2)cc1,inactive,–
Cc1ccc(NC(=O)C2CCCN2C(=O)OCc2ccccc2)cc1C (stereo unspecified),inactive,–
CC(=O)Nc1ccc(NC(=S)NC(=O)/C=C/c2ccccc2)cc1,inactive,–
Nc1nc(SCc2cccc(Br)c2)n[nH]1,inactive,–
O=C(NC(=S)NC1CCSC1=O)c1ccccc1F (stereo unspecified),inactive,–
Nc1ccccc1Sc1ccc(C(F)(F)F)cc1[N+](=O)[O-],inactive,–
COc1ccccc1C(=O)N(Cc1ccc(C)o1)C1CCS(=O)(=O)C1 (stereo unspecified),inactive,–
COC(=O)c1ccccc1NC(=O)CSc1nc2c(c(=O)[nH]1)CCC2,inactive,–
CNC(=O)C(=O)N/N=C/c1ccccn1,inactive,–
CCN(CC)CCN(C(=O)c1ccc(S(=O)(=O)N2CCOCC2)cc1)c1nc2cc3c(cc2s1)OCCO3,inactive,–
O=C(CCCCCNC(=O)c1ccccc1)N/N=C/c1ccccc1,inactive,–
CC1CCCN(S(=O)(=O)c2ccc(C(=O)Nc3nnc(-c4ccncc4)o3)cc2)C1 (stereo unspecified),inactive,–
CCOc1ccc(CN2CCN(Cc3c[nH]c4ccccc34)CC2)cc1,inactive,–
CCn1c(SCC(=O)Nc2ccc(C)cc2)nc2nc3c(cc2c1=O)CCCC3,10 µM (active),–
O=C(NC1CCN(Cc2ccccc2)CC1)c1c(F)cccc1F,inactive,–
O=C(Nc1ccc(Cl)cc1)c1cccc(OC(=S)N2CCOCC2)c1,inactive,–
O=C(CN1CCN(c2ccccc2)CC1)Nc1ccc(F)cc1,inactive,–
CCOc1cccc(/C=N/NC(=S)NCCN2CCOCC2)c1O,1.41 µM (active),–
CCOc1ccc(S(=O)(=O)Nc2ccc(S(=O)(=O)Nc3cc(OC)ccc3OC)cc2)cc1,inactive,–

SMILES,Potency,"activity change, negative = inhibition"
CCOc1ccc(NC(=O)CSc2nncn2C)cc1,inactive,–
O=C(c1c(F)cccc1Cl)N1CCN(c2ccccn2)CC1,inactive,–
C/C(=N\Nc1nc(Nc2ccccc2)nc(N2CCOCC2)n1)c1cccs1,14.1 µM (active),–
Cn1c(=O)n(C)c2cc(/C=N/NC(=O)c3cccc(Br)c3)ccc21,inactive,–
CCCN1CNC(=S)N(CCc2ccccc2)C1,3.98 µM (active),–
COc1cccc(CNC(=O)CCN2C(=S)NC(C)(C)CC2C)c1 (stereo unspecified),inactive,–
C=CCOc1cccc(C2NC(=O)c3ccccc3O2)c1 (stereo unspecified),inactive,–
CCSc1nc(O)c(C(c2cccc(OC)c2)c2c(O)nc(SCC)[nH]c2=O)c(=O)[nH]1,inactive,–
CCC(O)CNc1nc(-n2nc(C)cc2C)nc2sc3c(c12)CC(C)(C)OC3 (stereo unspecified),1.58 µM (active),–
O=S(=O)(NCCc1ccc(Cl)cc1)c1cccs1,inactive,–
COc1ccc(C2c3[nH]c4ccccc4c3CCN2CCCn2cccn2)cc1C (stereo unspecified),inactive,–
COCCn1c(SCC(=O)Nc2nc(C)cs2)nnc1C(C)C,inactive,–
O=C(NNC1=NCCC1)c1cccc(S(=O)(=O)N2CCCCC2)c1,12.6 µM (active),–
O=C(Cc1ccccc1)Nc1ccc(NC(=O)c2cccnc2)cc1,inactive,–
COc1cc(SC)ccc1C(=O)Nc1cc(C)ccn1,6.31 µM (active),–
O=C(NCCN1CCOCC1)c1ccc2c(c1)ncn2C1CCCC1,inactive,–
Cc1cccc(CN2CCC(n3nccc3NC(=O)c3ccccc3C)CC2)n1,inactive,–
CCOC(=O)c1c(-c2ccccc2)csc1NC(=S)NC(=O)c1ccccc1,2.82 µM (active),–
COc1ccc(C(=O)N/N=c2\oc3ccccc3cc2C(N)=O)cc1,inactive,–
COCCn1cnc2c1c(=O)n(Cc1ccc(Br)cc1)c(=O)n2Cc1ccccc1,inactive,–
Cc1cc(Cl)c(S(=O)(=O)NCc2cccnc2)cc1OCC(N)=O,inactive,–
Cc1ccc(C)c(N2CCN(C(=O)CCCn3c(=O)c4cccn4c4cccnc43)CC2)c1,inactive,–

SMILES,Potency,"activity change, negative = inhibition"
COc1ccc(-n2cnc3cc(C(=O)NC4CCCC4)ccc32)cc1,inactive,–
COc1ccc(NC(=O)CCC(=O)Nc2cc(OC)c(NC(=O)c3ccco3)cc2OC)c(OC)c1,inactive,–
O=C(N/N=C/c1ccc(O)cc1)/C(=C/c1ccc([N+](=O)[O-])cc1)NC(=O)c1ccccc1,inactive,–
CCc1ccccc1N1CN(Cc2ccco2)CNC1=S,4.47 µM (active),–
CCOC(=O)Nc1sc(C(=O)N(C)C)c(C)c1C(=O)OCC,inactive,–
COc1cc(C(=S)NC2CCCCC2)ccc1O,inactive,–
COc1cc(C2C3=C(CCCC3=O)OC3=C2C(=O)CCC3)ccc1OCC(=O)Nc1ccccc1,inactive,–
Cc1ccc(NC(=O)COc2ccc(/C=N\NC(=O)c3cccnc3)cc2)cc1C,inactive,–
COc1cccc2c(C)c(C(=O)O)[nH]c12,2 µM (active),–
CCCC[C@]12Cc3cc(OC)c(OC)cc3C(O1)C1=C(CC3(CCCCC3)OC1=O)O2,–,3.02% [at 10 µM]
Cc1cc(Oc2ccccc2)nc(N2CCOCC2)n1,inactive,–
COc1cc(CN2CCCC(C(=O)c3ccc(SC)cc3)C2)cc(Cl)c1O (stereo unspecified),–,-3.37% [at 1.91 µM]
Cc1nn(-c2ccccc2)c(Cl)c1/C=N/NC(=O)c1nn(C)cc1[N+](=O)[O-],inactive,–
Cc1ccc(N(CC(=O)NC2CCCCC2)C(=O)CCCC(=O)Nc2ccccn2)c(C)c1,inactive,–
Cc1cc(C)n(-c2cc(Oc3ccccc3)ncn2)n1,inactive,–
N#Cc1c(-c2ccccc2)nc(SCc2cccc(C(F)(F)F)c2)[nH]c1=O,inactive,–
CCOc1nc(NCCN2CCOCC2)nc(Nc2ccc(C)cc2)n1,inactive,–
COc1ccc(NS(=O)(=O)c2cccc3nsnc23)cc1Cl,inactive,–
CNC(=O)c1ccc2nc(NC(C)=O)sc2c1,inactive,–
C=C(C)COc1ccc(-c2n[nH]c(C)c2-c2ccccc2OC)c(O)c1,14.1 µM (active),–
COc1ccc(/C=N/NC(=O)c2ccccc2)cc1OS(=O)(=O)c1ccccc1,inactive,–
CCC(=O)N1CCN(c2ccccc2NC(=O)COc2cccc(C)c2C)CC1,inactive,–
